Rows were chosen to be rich in hits. Some 2.8% of all compounds tested hit in one or more screens of this group.
Pol eta inh: qHTS for Inhibitors of Polymerase Eta | Potency, µM (series often up to 114 µM), inactives show top-dose activity change, negative = inhibition, actives largely listed as inhibitors | hit rate 1.2% among 390,000 | DNA polymerase eta (Homo sapiens), Q9Y253 | recombinant Pol eta, fluorescent DNA replication assay; also: potency is read from the fitted curve at half-maximal effect; % is scaled to controls: 0 for no effect and ±100 for the full control effect
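Fluorescent replication assay: 50 nM final substrate added after a 15 min room-temperature compound preincubation with 10 nM enzyme. Signal taken at 0 min and again at 10 min.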
WRN inhibitor: qHTS for Inhibitors of WRN Helicase; Bifunctional 3'-5' exonuclease/ATP-dependent helicase WRN (Homo sapiens), Q14191; hit rate 0.46% among 360,000; Potency, µM (series often up to 114 µM), for the others: top-dose activity change, negative = inhibition, most hits filed as inhibitors; WRN helicase unwinding, fluorescent forked duplex, kinetic; also: potency is read from the fitted curve at half-maximal effect; % is scaled to controls: 0 for no effect and ±100 for the full control effect; nearly all actives have a fitted effect of over 55% in size
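Primary qHTS, 1536-well format. 20 nM WRN + compound, 15 min RT; start with 100 nM forked fluorophore/quencher duplex, 2 mM ATP (final); kinetic read ex 525/em 598 nm.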
POLI inh: qHTS for Inhibitors of Polymerase Iota. Pol iota fluorescent replication assay, 10 min. Potency, µM (doses to about 115 µM), without a hit: at the top dose activity, negative = inhibition, usual class: inhibitors. hit rate 1% among 390,000. AID 588590, 2011; also: potency is read from the fitted curve at half-maximal effect
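Fluorescent replication assay read twice, at 0 min and 10 min after adding 50 nM (final) substrate. Enzyme (10 nM) and compounds were first incubated 15 min at room temperature; enzyme-free buffer wells were negative controls.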
Pol kappa inh: qHTS for Inhibitors of Polymerase Kappa | DNA polymerase kappa (Homo sapiens), Q9UBT6 | purified Pol kappa, fluorescent DNA synthesis assay, 10 min | Potency, µM (series often up to 107 µM), for inactives: at the highest dose activity, negative = inhibition, usual class: inhibitors | hit rate 0.53% among 400,000; also: potency is read from the fitted curve at half-maximal effect; % is scaled to controls: 0 for no effect and ±100 for the full control effect
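10 nM Pol kappa was preincubated with compounds for 15 min at room temperature. Reaction started with 50 nM (final) substrate. Fluorescence read kinetically at 0 and 10 min.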
PI5P4Ka inh: qHTS for Inhibitors of phosphatidylinositol 5-phosphate 4-kinase (PI5P4K); hit rate 1.2% among 330,000; max response, %; PI5P4Kalpha enzyme, ADP-Glo luminescence, 60 min; stronger effect = lower value; AID 652105, 2013; Phosphatidylinositol 5-phosphate 4-kinase type-2 alpha (Homo sapiens), P48426; active = max response of -50% or lower; inconclusive = between -30% and -50%; inactive = -30% or higher; also: value at the top dose of about 77 µM; % is scaled to controls: 0 for no effect and ±100 for the full control effect
Target sequence (P48426 whole entry, looked up): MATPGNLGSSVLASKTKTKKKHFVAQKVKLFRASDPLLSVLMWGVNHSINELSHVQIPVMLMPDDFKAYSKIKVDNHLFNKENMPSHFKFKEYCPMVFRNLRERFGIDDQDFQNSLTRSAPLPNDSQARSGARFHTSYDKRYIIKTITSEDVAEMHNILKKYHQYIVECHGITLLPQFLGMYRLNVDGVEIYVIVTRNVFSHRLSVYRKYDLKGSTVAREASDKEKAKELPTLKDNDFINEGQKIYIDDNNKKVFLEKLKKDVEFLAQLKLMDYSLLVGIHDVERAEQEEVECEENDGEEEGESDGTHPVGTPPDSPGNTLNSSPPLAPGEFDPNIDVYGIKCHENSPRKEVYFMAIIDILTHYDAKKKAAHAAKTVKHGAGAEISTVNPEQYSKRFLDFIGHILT
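Reactions run in 0.038 M HEPES pH 7.4, 0.28 mM EGTA, 0.1% CHAPS and 5% DMSO, with PI5P4Kalpha, substrate, compound and 5 microM ATP final, one hour at room temperature. Readout is ADP-Glo luminescence.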
Pol beta inh: qHTS Assay for Inhibitors of DNA Polymerase Beta | P06746 | Pol beta primer extension/strand displacement, fluorescence kinetic | Potency, µM (highest dose often 114 µM), for the others: top-dose activity change, negative = inhibition, hits mostly inhibitors | hit rate 1.3% among 340,000 | AID 485314, 2010; also: potency is read from the fitted curve at half-maximal effect; % is scaled to controls: 0 for no effect and ±100 for the full control effect
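Enzyme-only controls used 10 nM Pol beta; buffer lacking enzyme served as negative control. Compound preincubated 15 min, then 50 nM substrate added; 0 and 10 min reads at room temperature.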
ADP-Glo counter: qHTS for Inhibitors of PI5P4K: ADP-Glo counter assay; shares compounds with PI5P4Ka inh; ADP-Glo detection counter-screen, luciferase luminescence, no enzyme; Potency, µM (top dose mostly 76.9 µM), inactives show at the top dose activity change, negative = inhibition, usual class: inhibitors; 1,100 tested, under 10 active
* hit, by the source's call; i = inactive; ? = inconclusive; / = not tested or not shown; [ ] = dose if it differs, or a comment. Unless noted, calls follow the shape of the dose curve; as a rule, active = well fitted curve in the direction sought with a large enough effect; inconclusive = small, poorly fitted or top-dose-only effect, or another doubt; inactive = no such curve, though single readings can be large; an effect the other way counts as inactive or inconclusive.

SMILES	Pol eta inh	WRN inhibitor	POLI inh	Pol kappa inh	PI5P4Ka inh	Pol beta inh	ADP-Glo counter
COc1ccccc1CNc1nc(NCc2cccc(OC)c2OC)c2sccc2n1	/	-5%	/	/	/	/	3%
Cc1ccc(CNC(=O)CCS(=O)(=O)c2ccc(Cl)cc2)cc1	-12%	-14%	9%	2%	-94*	1%[57.1 µM]	-10%
O=C(NCc1cccc(F)c1)c1ccc(CS(=O)c2ccccc2Cl)o1 (stereo unspecified)	-19%	/	48%	3%	/	22%	/
COc1ccc(/C=C2/SC(=S)N(CCC(=O)O)C2=O)cc1	-9%	-18%	-5%[58.9 µM]	-13%	/	22%	/
Cc1ccc(S(=O)(=O)NN2C(=O)/C(=C/c3cccnc3)SC2=S)cc1	-13%	-9%	?	-4%	-30	-18%	/
COc1ccccc1CNc1nc(NC(C)C)nc2cc(-c3ccccc3)sc12	/	4%	/	/	/	/	-9%
c1ccc(-c2cc3nc(NCc4cccs4)nc(NCc4ccc5occc5c4)c3s2)cc1	/	-3%	/	/	/	/	-7%
CSCCC(NC(=O)c1ccccc1Br)C(=O)N1CCCCCCC1 (stereo unspecified)	-5%	-2%	13%	-6%	2	/	/
COc1cccc(CNc2nc(NC(C)C)nc3ccsc23)c1	/	-6%	/	/	/	/	2%
CCN(CC(=O)Nc1ccc(OC)cc1)C(=O)c1ccc([N+](=O)[O-])cc1	4%	-19%	19%	-7%	-64*	3%	3%
COc1ccc(CCNC(=O)C2CC(c3cccc(F)c3)=NO2)cc1 (stereo unspecified)	1%	9%	4%	1%	?	-9%	-5%
Cc1nnc(N2CCC(C(=O)NCCc3ccccc3)CC2)c2nn(-c3ccc(Cl)cc3)c(C)c12	-6%	/	-10%	1%	/	-11%	/
CCOC(=O)[C@]12CCCC=C1N(Cc1ccccc1)C(=O)[C@H](CC(=O)NCCCOC)C2	/	6%	/	/	-57*	/	-1%
C[C@H]1CN=C(Nc2ccccc2)N1CCCC1CCCCC1	-14%	-3%	16%	-4%	0	45%	-5%
O=C(Nc1nnc(-c2ccncc2)o1)c1ccccc1	-18%	?	61%	-2%	-84*	12%	-7%
COC(=O)CSc1nc(C)cc(C)n1	1%	?	44%	-12%	-67*	-11%	-7%
O=C(COC(=O)c1ccc(NS(=O)(=O)c2cccs2)cc1O)Nc1nc2ccccc2s1	-19%	-16%	1%	-5%	-69*	?	5%
N#Cc1c(N2CCCC(O)C2)nc(N)c2c(N)nc3c(c12)CC(=O)N3C12CC3CC(CC(C3)C1)C2 (stereo unspecified)	-7%	-6%	?	-33%	/	-16%	/
C[N+](=O)C1C(=O)Nc2ccccc21 (stereo unspecified)	/	0%	/	/	11	/	/
Cc1cc(C)cc(NC(=O)CSc2nc(=O)n(CCCN3CCOCC3)c3c2CCCC3)c1	0%	?	80%	-5%	-4	/	/
O=C(O)c1ccc2c(=O)[nH]c(CCl)nc2c1	10%	-23%	90%	-18%	-59*	1%	3%
O=C(CSc1nnc(-c2ccc(OC(F)F)cc2)o1)NC(=O)NCc1ccco1	?	-11%[11.6 µM]	79µM*	-29%	-54*	45µM*	-3%
CCOC(=O)[C@]12CCCC=C1N(Cc1ccco1)C(=O)[C@H](CC(=O)N1CCSCC1)C2	/	2%	/	/	9	/	/
CN1CCN(C(=O)CN(c2ccccc2)S(=O)(=O)N(C)C)CC1	-11%	11%	47%	-17%	1	5%	/
Cc1ccccc1NC(=O)CSc1nc2[nH]c(=O)cc(O)c2s1	?	?	?	-11%	-62*	/	-10%
SMILES	Pol eta inh	WRN inhibitor	POLI inh	Pol kappa inh	PI5P4Ka inh	Pol beta inh	ADP-Glo counter
CCCNc1c(F)c(F)c2c(C)c3ccccc3nc2c1F	-8%	?	7.9µM*	79µM*	-66*	-12%	-14%
COc1ccc(N(C(=O)c2ccccc2)S(=O)(=O)c2cccs2)cc1	-5%	?	37%	-6%	-60*	19%	4%
COc1ccc2nc(Nc3sc4c(c3C(N)=O)CCCC4)sc2c1	-12%	?	6%	-27%	-70*	17%	1%
O=C(Nc1cccc(Cl)c1)N1CCCC1	-3%	11%	33%	-3%	-53*	23%	-2%
Cc1nn2c(=O)[nH]cnc2c1Cl	?	-4%[11.6 µM]	/	/	-59*	/	3%
CCCCC(=O)N(Cc1ccc2c(c1)OCO2)Cc1nc2ccccc2c(=O)[nH]1	-10%	-26%	82%	-3%	-53*	0%	-10%
Cc1ccc(NC(=O)c2ccc3c(c2)NC(=O)CS3)nc1	-6%	-27%	?	-11%	-57*	/	-9%
Cc1ccc(NC(=S)N/N=C/c2ccc([N+](=O)[O-])s2)cc1	-19%	-12%	9%	-6%	4	-9%	/
Fc1ccc(Nc2nc(NCc3ccco3)c3ccccc3n2)cc1	-8%	-21%	-18%	-10%	/	-18%	-2%
O=C(Nc1nnc(-c2ccc(Cl)cc2)o1)c1nc2ccccc2s1	-3%	-7%	-8%	-8%	-50*	-9%	-1%
COC(=O)[C@]12CCCCC=C1N(Cc1cccc3ccccc13)C(=O)[C@H](CC(=O)NCc1ccc(C)o1)C2	/	0%	/	/	-52*	/	2%
CC(C)(C)OC(=O)NC(Cc1ccccc1)C(O)c1ccco1 (stereo unspecified)	/	/	18%	-2%	/	/	/
Cc1cc(NC(=O)CCCn2cc([N+](=O)[O-])cn2)n(Cc2ccc(F)cc2)n1	?	3%[11.6 µM]	79µM*	?	-68*	25%	-12%
CCOc1ccc(NC(=O)N2CCC(n3nnc4ccccc43)CC2)cc1	?	-4%	?	?	-51*	29%	2%
Cc1ccc(C)c(CN2C(=O)c3ccccc3S(=O)(=O)c3ccc(C(=O)N4CCc5ccccc54)cc32)c1	/	/	-11%	-12%	/	?	/
